# Sampled rows, rich in hits. Any-hit rate of the full collection: about 2.1%.
# MazF activator – activators of E. coli MazEF toxin-antitoxin RNase. P0AE70. FAM/BHQ RNA-DNA oligo cleavage fluorescence, 5 h. activation, % at 20 µM. 350,000 tested, 0.32% active; in the data active means activation above about 50%
# PrP UTR inh – inhibition of PrP 5' UTR reporter expression; inhibition, % (test concentration not listed); cell-based PrP 5' UTR mRNA reporter, plate reader; 340,000 tested, 0.35% active; AID 488862; in the data active means inhibition above about 52%; further: 0 = median of the neutral control wells
# DUSP3 inh – inhibitors of human VHR1 phosphatase (DUSP3); 290,000 tested, 0.52% active; inhibition, % at 13.3 µM; recombinant VHR phosphatase, pNPP absorbance; P51452; in the data active means inhibition above about 50%
# PrPC TRFRET – cell surface PrPC inhibition, primary TR-FRET screen; P04156; TR-FRET read-out; inhibition, % at 13.8 µM; 370,000 tested, 0.43% active; in the data active means inhibition above about 24%; further: 0% = median of the test wells and 100% = reference compound wells
# PfHsp40 yeast – restores yeast growth despite PfHsp40 toxicity. S. cerevisiae expressing PfHsp40, growth rescue, ATP luminescence. growth rescue, % at 12.5 µM. 340,000 tested, 0.68% active. AID 504582; in the data active means growth rescue above about 28%, passing the limit was not always enough;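 further: yeast W303a lacking pdr1 and pdr3 grown in galactose medium; growth measured after three days at 30 °C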
# BJeLR viability – BJeLR cell viability loss | BJeLR (HRASV12) viability, CellTiter-Glo ATP luminescence, 48 h | inhibition, % (no concentration beside the values) | 300,000 tested, 0.17% active | AID 1554; in the data active means inhibition above about 50%
# PrPC confirm – cell surface PrPC inhibition, TR-FRET confirmation | inhibition, % at 13.8 µM | shares compounds with PrPC TRFRET | 1,500 tested, 65% active | AID 743200 | cell surface PrPC level; in the data active means inhibition above about 25%
# LD9 tox – LD9 cell cytotoxicity, PrPc inhibitor counter-screen; shares compounds with PrPC TRFRET; LD9 cells cytotoxicity, luminescence viability; inhibition, % at 13.8 µM; 1,500 tested, 29% active; in the data active means inhibition above about 9.5%
# * = called active by the depositor; ? = inconclusive; / = no result shown.
SMILES,MazF activator,PrP UTR inh,DUSP3 inh,PrPC TRFRET,PfHsp40 yeast,BJeLR viability,PrPC confirm,LD9 tox
O=C1CCC[C@H]2C[C@H](NCc3ccc(Cl)cc3)CC[C@]23CCCN13,/,/,/,-12,/,/,/,/
CCN(CC)CCN(Cc1cc2cc3c(cc2[nH]c1=O)OCCO3)C(=S)NCCCN(C)C,-25,-19,14,7,1,-6,/,/
Cc1ccc(C(=O)NCc2ccncc2)cc1S(=O)(=O)Nc1cccc(C)c1C,-3,-20,15,24*,1,-8,32*,-3
CCC(C)n1ncn(-c2ccc(N3CCN(c4ccc(O)cc4)CC3)cc2)c1=O (configuration not stated),-5,-2,-2,25*,0,-20,30*,-8
CC(=O)c1ccc(OCc2cc(C(=O)N(C)Cc3nc4c(C)cccc4[nH]3)no2)cc1,4,-16,6,27*,2,2,26*,0
CCC(C)c1ccccc1N1CC(C(=O)N2CCN(S(=O)(=O)c3ccccc3Br)CC2)CC1=O (configuration not stated),5,-11,/,-1,1,3,/,/
Cc1cccnc1NC(=O)CSc1ncnc2sc(C)c(C)c12,3,-1,/,15,2,-2,/,/
O=S(=O)(c1ccc(SCc2ccc(Br)cc2)nc1)N1CCCCC1,-4,-1,/,8,0,/,/,/
NC(=O)c1cc(NC(=O)CCc2nc3ccccc3s2)cc(C(N)=O)c1,-5,0,11,37*,2,-8,31*,5
O=c1c2ccccc2nc(/C=C/c2ccccc2)n1-c1ccc(O)cc1,17,-20,21,4,2,2,/,/
CCOc1ccc(N2C(=O)CC(N3CCN(c4ccc(Cl)cc4)CC3)C2=O)cc1 (configuration not stated),-1,-14,35,1,0,7,/,/
CCOc1ccc(NC(=O)CCSc2ccc3ccccc3n2)cc1,-4,-25,12,62*,-1,-10,60*,3
COC(=O)C1CCN(C(=O)CN2CCC(C(=O)c3ccc(C)cc3)CC2)CC1,/,/,/,-8,/,/,/,/
CCC(NC(=O)Nc1nnc(C(F)(F)F)s1)(C(F)(F)F)C(F)(F)F,3,-21,-1,58*,0,28,74*,54*
COc1ccc(/C=C/C(=O)NCCn2c(C)cc3ccccc32)cc1OC,6,-3,-7,64*,-1,3,2,6
Cn1c(SCC(=O)Nc2ccc(N3CCOCC3)cc2)nnc1-c1ccccc1F,-4,-6,20,7,0,4,/,/
CC1(Cc2cccc(F)c2)C(=O)Nc2ccc(S(=O)(=O)NC3CCCCC3)cc21 (configuration not stated),/,/,/,36*,/,/,8,-4
C(=N\Nc1nc2ccccc2[nH]1)/c1c[nH]c2ccccc12,10,-67,5,33*,0,-3,5,4
COc1cccc(/C=N/n2c(COc3ccccc3)n[nH]c2=S)c1,5,-12,10,-6,6,1,/,/
CCOC(=O)CSc1nc(-c2ccccc2)nc2ccc(F)cc12,10,-6,19,26*,1,-5,105*,5
O=S(=O)(CCN1CCN(c2ccccc2O)CC1)c1cc(Cl)ccc1Cl,0,-14,/,36*,3,/,3,-2
CN1C(=O)[C@H]2[C@@H](c3ccc(C(F)(F)F)cc3)N[C@]3(CCCN(Cc4cccn4C)C3=O)[C@H]2C1=O,5,/,/,7,/,/,/,/
Cc1ccc(OCc2cc(C(=O)NCc3cn4ccccc4n3)no2)cc1C,10,-11,-2,43*,0,9,39*,-5
O=C(CCC1CCN(Cc2ccc(Cl)cc2)CC1)NC1CC1,8,-2,70,-12,-1,5,/,/
COC(=O)C1=C(c2ccc3ccccc3c2)C[C@@H]2CC[C@H]1N2C,1,-3,/,-3,1,/,/,/
SMILES,MazF activator,PrP UTR inh,DUSP3 inh,PrPC TRFRET,PfHsp40 yeast,BJeLR viability,PrPC confirm,LD9 tox
O=C(O)c1cc(O)c2c(c1)[C@H]([C@H]1c3cc(C(=O)O)cc(O)c3C(=O)c3c(O[C@@H]4O[C@H](CO)[C@@H](O)[C@H](O)[C@H]4O)cccc31)c1cccc(OC3O[C@H](CO)[C@@H](O)[C@H](O)[C@H]3O)c1C2=O (some centres not stated),-11,-14,/,91*,?,-15,12,0
Cc1ccsc1C(=O)C1CCCN(Cc2cnc(N3CCOCC3)s2)C1 (configuration not stated),5,-11,32,-1,0,11,/,/
CC(=O)Nc1ccc(NC(=O)c2nc(S(=O)(=O)Cc3ccccc3)ncc2Cl)cc1,10,-15,16,65*,0,10,-5,78*
CC(=O)NC(c1ccc(C(C)C)cc1)c1ccc2cccnc2c1O (configuration not stated),-3,33,5,26*,-1,35,28*,22*
COC(=O)CSc1nc(-c2ccccc2)nc2ccc(F)cc12,0,-28,26,49*,-1,-4,107*,-4
C1=C(CCNc2ncnc3c2[nH]c2ccccc23)CCCC1,13,-41,12,40*,-1,/,40*,22*
O=C(CSc1ccc2ccccc2n1)N/N=C/c1ccc(O)cc1,7,-10,19,25*,0,-9,23,1
Cc1ccccc1NC1=NCC(c2ccc([N+](=O)[O-])cc2)S1 (configuration not stated),5,-32,7,46*,-2,13,44*,2
CNC(=O)CC1C(=O)N(Cc2ccccc2)C(=S)N1NC(=O)c1cccc(F)c1 (configuration not stated),8,-9,-2,5,-1,-2,/,/
CCOC(=O)C(C)Sc1nc(-c2ccccc2)nc2ccccc12 (configuration not stated),-5,-9,0,84*,4,-5,109*,3
COc1ccc(CN2CCSCC2)c(C)c1C,9,-14,15,-4,0,4,/,/
CC(=O)c1cc(-c2ccccc2-c2ccccc2)c(=O)n2c1CCC2,/,/,/,-2,/,/,/,/
CN(C)c1ccc(CC(=O)N2CCCC(c3cc(C(=O)Nc4ccc(F)c(Cl)c4)no3)C2)cc1 (configuration not stated),/,/,/,27*,/,/,19,9
CC1CC2C(C(O)CC3(C)C2CCC3(O)C(=O)CO)C2(C)C=CC(=O)C=C12 (configuration not stated),5,-12,/,-1,0,/,/,/
CCc1ccccc1NC(=O)CN1CCN(C(=O)CN2C(=O)NC3(CCCC3)C2=O)CC1,-7,-23,/,-5,-1,/,/,/
O=C(O)CCN1C(=O)/C(=C\c2ccncc2)SC1=S,5,-20,10,12,-2,-9,/,/
O=C(N/N=C/c1ccc([N+](=O)[O-])cc1)c1cccs1,-2,/,36,-39,/,2,/,/
O=C(O)c1cccc(N/N=C/c2ccc(-c3ccccc3)cc2)c1,-11,-5,6,-5,-2,7,/,/

# Screening results from PubChem BioAssay.
